Efflux pump mplx = blocks antifungal efflux pumps in multiplex yeast assay; S. cerevisiae Candida pump triplex, Nile Red efflux; inhibition, % at 10 µM; 330,000 compounds, 0.44% hits; AID 485275;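 active = plate passing quality check with inhibition over a set limit, or well fluorescence over plate mean plus 4 SD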;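 note: Nile Red retained in pooled yeast measured as flow cytometry median fluorescence; 0% = buffer negative control and 100% = Enniatin B positive control; higher means more Nile Red kept so more efflux inhibition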
VLA-4 inh = inhibition in a human VLA-4 binding assay; inhibition, % (about 7 µM as worked out from the volumes in the protocol); AID 2557; 330,000 compounds, 0.2% hits; VLA-4 expressing cells, ligand binding flow cytometry; P13612; in the data active = inhibition above about 50%
Target sequence (P13612 whole entry, looked up): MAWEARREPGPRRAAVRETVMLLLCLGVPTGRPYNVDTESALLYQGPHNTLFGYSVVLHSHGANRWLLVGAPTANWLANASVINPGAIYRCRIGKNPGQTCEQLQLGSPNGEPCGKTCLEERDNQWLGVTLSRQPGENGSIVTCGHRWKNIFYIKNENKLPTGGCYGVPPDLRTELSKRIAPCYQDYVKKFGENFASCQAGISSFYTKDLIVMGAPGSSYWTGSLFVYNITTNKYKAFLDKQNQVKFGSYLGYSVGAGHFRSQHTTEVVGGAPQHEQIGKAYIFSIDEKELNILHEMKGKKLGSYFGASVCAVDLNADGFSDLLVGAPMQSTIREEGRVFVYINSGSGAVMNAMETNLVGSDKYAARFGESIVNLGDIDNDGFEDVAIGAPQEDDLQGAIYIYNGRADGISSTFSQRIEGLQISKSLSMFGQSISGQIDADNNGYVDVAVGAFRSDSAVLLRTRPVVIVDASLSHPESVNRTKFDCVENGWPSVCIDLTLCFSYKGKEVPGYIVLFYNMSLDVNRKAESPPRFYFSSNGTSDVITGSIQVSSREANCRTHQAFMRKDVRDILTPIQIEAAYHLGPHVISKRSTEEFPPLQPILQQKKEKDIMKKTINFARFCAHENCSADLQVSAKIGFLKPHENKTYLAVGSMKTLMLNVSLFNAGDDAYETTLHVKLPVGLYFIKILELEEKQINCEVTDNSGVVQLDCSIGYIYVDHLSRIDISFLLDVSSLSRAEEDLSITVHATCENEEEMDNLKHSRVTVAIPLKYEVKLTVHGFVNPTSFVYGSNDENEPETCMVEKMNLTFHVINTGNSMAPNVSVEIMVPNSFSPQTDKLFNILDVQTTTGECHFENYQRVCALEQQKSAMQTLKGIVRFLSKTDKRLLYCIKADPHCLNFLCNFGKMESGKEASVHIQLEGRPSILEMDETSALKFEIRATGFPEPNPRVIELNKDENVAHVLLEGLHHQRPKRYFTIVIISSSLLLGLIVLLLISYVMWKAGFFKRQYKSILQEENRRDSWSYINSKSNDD
ALR inh = inhibitors of human sulfhydryl oxidase ALR. purified ALR, DTT oxidation, H2O2 HRP-luminol luminescence. P55789. AID 485317. inhibition, % (test concentration not listed). 290,000 compounds, 3.8% hits;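 active = mean replicate inhibition above about 79%, with every replicate also reaching it, limit read from the data; inconclusive = only one of the two criteria met; inactive = mean below limit and not every replicate reaching it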
SUMO Mot1 rescue = inhibitors of SUMOylation pathway: yeast Mot1-301 growth rescue. 320,000 compounds, 1% hits. growth rescue, % at 18.8 µM. S. cerevisiae Mot1-301 growth rescue, ATP luminescence, 38.5C; percent above DMSO median, 100 means doubled;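 active = every valid replicate shows activation above 250% relative to neutral control wells; inactive = the rest, any valid replicate at or below 250%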;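 note: OY570 slx delta 5 strain wells were the positive control but not used for scaling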
AHR activator = human AHR activation; activation, % at 5 µM; P35869; 320,000 compounds, 2.5% hits; AHR-responsive luciferase reporter cells, luminescence; AID 2796; in the data active = activation above about 47%;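 note: 0% = vehicle wells and 100% = reference agonist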
Bfl-1 A1 inh = inhibitors of the anti-apoptotic protein A1, read as caspase activation; MEF A1-2A-BIM cells, Caspase-Glo 3/7 luminescence, 3 h; percent of clofoctol response, vehicle zero; caspase activation, % (no concentration beside the values); 330,000 compounds, 0.066% hits;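 active = over half of replicate activation scores above 10%, or exactly half above 10 with the replicate mean above 10; inconclusive = replicate mean below 10 yet half the replicates above 10; inactive = over half of replicates below 10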
Yeast cmpd fluor = counter-screen for efflux pump inhibitors: compound fluorescence; shares compounds with Efflux pump mplx; S. cerevisiae AD/pABC3, flow cytometry; fluorescence ratio to DMSO, % at 10 µM; 1,700 compounds, 4% hits; AID 588517;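 active = fluorescence ratio to DMSO above its plate's cutoff, the plate mean ratio plus 5 SD, cut at about 210% in these data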;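 note: unstained yeast with no Nile Red so the signal is compound autofluorescence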
CaMdr1 efflux inh = inhibitors of Candida albicans Mdr1 efflux pump | shares compounds with Efflux pump mplx | S. cerevisiae AD/CaMDR1, Nile Red efflux, flow cytometry | inhibition, % at 10 µM | 1,700 compounds, 1% hits; in the data active = inhibition above about 26%;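 note: 0% = DMSO vehicle and 100% = reference inhibitor; higher means more Nile Red retained so more efflux inhibition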
Cdr2 pump inh = inhibitors of Candida albicans Cdr2 efflux pump | S. cerevisiae AD/CaCDR2, Nile Red retention, flow cytometry | shares compounds with Efflux pump mplx | Nile Red retention ratio vs DMSO, % at 10 µM | AID 588520 | 1,700 compounds, 4% hits; in the data active = Nile Red retention ratio vs DMSO above about 190%;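 note: higher ratio means more blocking of Cdr2 efflux of the dye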
Cdr1 pump inh = inhibitors of Candida albicans Cdr1 efflux pump | shares compounds with Efflux pump mplx | S. cerevisiae AD/CaCDR1, Nile Red efflux, flow cytometry | inhibition, % at 10 µM | 1,700 compounds, 1% hits;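 active = inhibition above the screen-wide mean plus twice its standard deviation, cut at about 32% in these data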
The depositor's hits bear a star; i = inactive; u = inconclusive; x = no result shown; + = active, no number. Sampled rows, rich in hits. Any-hit rate of the full collection: about 7.2%.

SMILES	Efflux pump mplx	VLA-4 inh	ALR inh	SUMO Mot1 rescue	AHR activator	Bfl-1 A1 inh	Yeast cmpd fluor	CaMdr1 efflux inh	Cdr2 pump inh	Cdr1 pump inh
O=C1c2ccccc2C(Nc2ccccc2)N1Cc1ccc2c(c1)OCO2 (centres undefined)	0	4	7	59	4	0	x	x	x	x
CC(C)NC(=O)C(=O)NNC(=O)C12CC3CC(CC(C3)C1)C2	2.1*	4	-4	-16	7	-1	111	0	116	0
O=C1OC(Nc2ccc(F)c([N+](=O)[O-])c2)c2ccccc21 (centres undefined)	0	23	x	-9	-2	0	x	x	x	x
COc1ccc(OCc2nc3ccccc3[nH]2)cc1	0	8	-1	-6	6	-8	x	x	x	x
CCCc1[nH]nc2c1C(c1ccc(OCCN3CCOCC3)c(OC)c1)C(C#N)=C(N)O2 (centres undefined)	0	2	10	-7	-1	-1	x	x	x	x
COc1ccc2cc3cc(C(=O)N4CCN(Cc5ccc6c(c5)OCO6)CC4)oc3nc2c1	0.6*	-8	-4	8	5	0	97	0	100	0
COc1cc(/C=C2\SC(=S)N(NC(=O)c3cccnc3)C2=O)ccc1O	0	-241	99*	62	3	1	103	0	107	0
CC(C)Oc1ccc(C(=O)NCC(=O)N2CCN(S(=O)(=O)/C=C/c3ccccc3)CC2)cc1	0	4	x	x	-1	x	x	x	x	x
Cc1ccc(C(=O)NCC(=O)OCc2csc(-c3ccccc3)n2)cc1	6.8*	9	3	-7	1	-1	109	0	110	0
O=C1CC(c2ccsc2)Sc2ccccc2N1 (centres undefined)	0	-7	x	-4	17	0	89	0	100	0
Cc1ccccc1CSc1nc2c(c(=O)[nH]1)CCC2	5.9*	-3	-6	19	8	0	109	0	104	0
COc1ccc(C(=O)Nc2ccccc2C(=O)NC(Cc2ccc(O)cc2)C(=O)NNC(=O)c2ccccc2)cc1 (centres undefined)	1	2	7	989	25	0	x	x	x	x
CC(SCc1ccccc1)C(=O)N/N=C/c1ccc(OCC(=O)NCc2ccco2)cc1 (centres undefined)	14*	12	-6	0	11	-1	118	0	94	1
CCOc1ccccc1NC(=O)CCC(=O)Nc1ccccc1OCC	0	-5	0	-2	14	1	x	x	x	x
Cc1cccc(C(=O)Nc2nnc(SCC(=O)Nc3ccc4c(c3)oc3ccccc34)s2)c1	4.2*	19	-20	-3	15	-3	92	0	114	0
CCN1/C(=C/c2ccc3cccc(C)c3[n+]2CC)Sc2ccccc21	2.4*	x	10	-7	-10	0	+	5	138	1
O=C(Cn1nc(-c2ccccc2)c2ccccc2c1=O)NN1CCOCC1	0	3	-4	-13	0	0	x	x	x	x
COc1cccc(NCc2cc(=O)oc3cc(C)c(O)cc23)c1	0	13	23	-12	16	0	x	x	x	x
C/C(=N\Nc1nc(N)cc(Cl)n1)c1ccc(F)cc1	0.5*	2	3	-2	21	0	100	0	101	0
CC(CCc1ccco1)NC(=O)CSc1cc(=O)n(C)c2ccccc12 (centres undefined)	0	0	2	-2	-4	0	x	x	x	x
Cc1ccc(-c2nc3s/c(=C\c4ccco4)c(=O)n3n2)cc1	0.8*	-16	3	6	17	0	97	0	97	0
Cc1nc2ccc(NC(=S)N3CCOCC3)cc2nc1C	0	32	-9	3	4	1	x	x	x	x
Cc1cc(F)ccc1S(=O)(=O)Nc1ccc(O)c(Sc2ncn[nH]2)c1	0	6	99*	106	0	0	104	0	100	0
CC(=O)OCCC(NS(=O)(=O)OCC(Cl)(Cl)Cl)c1ccccc1 (centres undefined)	0.7*	21	x	6	5	0	111	0	106	0
C=CCNC(=S)NNC(=O)COc1ccc(Cl)cc1Cl	15*	4	7	21	5	-1	104	-1	98	0
SMILES	Efflux pump mplx	VLA-4 inh	ALR inh	SUMO Mot1 rescue	AHR activator	Bfl-1 A1 inh	Yeast cmpd fluor	CaMdr1 efflux inh	Cdr2 pump inh	Cdr1 pump inh
NC(=O)C1c2ccccc2Oc2ccccc21	4.9*	-2	-22	4	2	0	99	0	100	0
CCN(Cc1ccncc1)C(=O)c1ccco1	0	6	-2	1	-1	3	x	x	x	x
C/C(=N\NC(=O)c1ccc(-c2ccccc2)cc1)c1cccc(N)c1	0	15	66	-9	16	-1	x	x	x	x
CCN(CC)CCOc1ccccc1C(C)=O	0	-3	-5	-3	0	0	x	x	x	x
Cc1ccc(C(C(=O)NC2CCCC2)N(C(=O)CCC(=O)Nc2cc(C)on2)c2ccccc2)cc1 (centres undefined)	0	2	x	-1	-3	-1	110	0	123	0
CC(C)CC(C(=O)OCC(=O)Nc1cccc(Cl)c1)N1C(=O)C2CC=CCC2C1=O (centres undefined)	2.7*	23	-8	-12	-4	1	102	0	114	0
Cc1cccn2c(=O)c3cc(S(=O)(=O)c4ccc(F)cc4)c(=N)n(Cc4ccco4)c3nc12	0.6*	-6	-1	-11	-5	1	106	0	114	0
O=c1c2[nH]c3ccc(F)cc3c2ncn1CCCN1CCOCC1	0	7	-15	-24	14	0	x	x	x	x
O=[N+]([O-])c1ccc(N2CCc3ccccc3C2)nc1	0.6*	5	-11	0	-3	-2	110	0	131	0
COc1cc2c(cc1OC)CN(C(=S)Nc1ccc(C)cc1C)CC2	1.1*	10	x	-4	10	0	103	0	102	0
Cc1ccccc1-n1c(=S)[nH]c2nc3c(cc2c1=O)COC(C)(C)C3	0	5	x	-5	-1	-1	x	x	x	x

Screening results (PubChem BioAssay)
